Experimental data from PubChem BioAssay AID504832 (National Center for Advancing Translational Sciences (NCATS), 2011).
Screen size: about 310,000 compounds; about 18,000 (5.8%) were called active. Not shown: some 22% with an inconclusive outcome. The sample as a whole holds a higher share of actives than the screen did. Values without a mark were called inactive. The call rests on the fitted dose curve; in most records, active means well fitted inhibition curve with a large enough effect; inconclusive means small, poorly fitted or top-dose-only effect, or another doubt; inactive means no such curve, though single readings can be large or run the other way.

Experiment: Primary qHTS for delayed death inhibitors of the malarial parasite plastid, 48 hour incubation
Conditions: P. falciparum luciferase growth in erythrocytes; series mostly up to 28.7 µM; activity change, negative = inhibition: at the top concentration
Method in brief: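 In quantitative HTS format, infected erythrocytes bearing luciferase-reporter parasites were treated for a single generation at 37 C. Luminescence after adding detection reagent served as the growth measure.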
On the % scale 0 is the no-effect control and ±100 the full control effect; potency means the concentration at half of the fitted maximal effect.

SMILES | activity change, negative = inhibition | Potency
CC(=O)N1CCc2cc(S(=O)(=O)NC3CCCCC3)ccc21 | -10.2% | 
Cn1c(N)cc(-c2ccc(F)cc2)c(C#N)c1=O | -9.99% | 
CCCNC(=O)c1ccc(Cl)c(Cl)c1 | 27.8% | 
O=C(Cn1nnc(-c2ccccc2)n1)NC(=O)NC1CCCC1 | 9.86% | 
CCN1CCN(C(=O)N(Cc2ccc(Cl)cc2)S(=O)(=O)c2ccc(C)cc2)CC1 | 1.47% | 
Cc1cc(C)cc(OCC(=O)OCC(=O)NC2CCCC2)c1 | 54.4% | 
COc1ccc(S(=O)(=O)N(C)CC(=O)NCCCN2CCOCC2)cc1Cl | 21.6% | 
O=C(NC(Nc1nc2ccc([N+](=O)[O-])cc2s1)(C(F)(F)F)C(F)(F)F)c1ccccc1 |  | 1.65 µM (active)
COc1ccc(/C=N/NC(=O)c2ccc(Cl)cc2)cc1COC(C)=O | 3.27% | 
COc1cc2c(cc1NC(=O)CN1CCN(S(=O)(=O)c3ccc(F)cc3)CC1)oc1ccccc12 |  | 10.4 µM (active)
CCOc1ccc(NC(=O)C(C)N2C(=O)c3ccccc3C2=O)cc1 (stereo unspecified) | 7.81% | 
CCOC(=O)N1CCN(C(=O)c2cn(C)c3ccc(S(=O)(=O)N(CC)CC)cc3c2=O)CC1 | 7.13% | 
OCC1(CCOc2ccccc2)CCN(Cc2cn[nH]c2-c2ccccc2)CC1 | -18.6% | 
CCC(C)(C)c1ccc(OCC(=O)N(C)C)c(C(C)(C)CC)c1 |  | 11.7 µM (active)
COc1cccc(CNS(=O)(=O)c2ccc3c(c2)CC(C)N3C(C)=O)c1 (stereo unspecified) | 19.4% | 
Cn1nnnc1SCC(=O)N1CCN(Cc2ccccc2)CC1 | -3.12% | 
C/C(=N\NC(N)=S)c1ccncc1 |  | 3.29 µM (active)
CC(CC(=O)Nc1ccc(F)cc1F)S(=O)(=O)c1ccc2c(c1)NC(=O)CO2 (stereo unspecified) | 3.89% | 
CCOC(=O)CSc1nnc(NC(=O)C2CC(=O)N(c3ccc(F)cc3)C2)s1 (stereo unspecified) | -26.5% | 
CC(=O)Nc1ccc(CC#N)cc1 | 3.33% | 
COC(=O)c1ccc(OC(=O)c2cnccn2)cc1 | 10.3% | 
COc1ccc(C)cc1S(=O)(=O)N(CC(=O)Nc1cccc([N+](=O)[O-])c1)c1ccc(C)cc1 |  | 9.28 µM (active)
CCCC[C@H]1COCCS(=O)(=O)N1Cc1cccc(Cl)c1 | 0% | 
COc1ccc(CCNC(=O)Cc2ccc(C)cc2)cc1OC | -4.17% | 
CC(=O)c1sc(NC(=O)CCCOc2ccccc2C)nc1C | 9.54% | 
Cc1cccc(COc2ccccc2/C=N/Nc2ccc([N+](=O)[O-])cc2)c1 | -89.6% | 

SMILES | activity change, negative = inhibition | Potency
COc1ccc(Nc2ncnc3sc(-c4ccccc4)cc23)c(OC)c1 | -11% | 
C=CCn1c(CCc2ccc(OC(C)C)cc2)n[nH]c1=S | 5.51% | 
Cc1ccc2nc3c(cc(C(=O)NCCc4ccccc4)c(=N)n3CC3CCCO3)c(=O)n2c1 (stereo unspecified) |  | 2.08 µM (active)
O=C(NNC(=O)c1cc(S(=O)(=O)N2CCCCC2)ccc1Cl)c1ccccc1O | -15.4% | 
O=C1COc2ccc(S(=O)(=O)NCCc3ccc(Cl)cc3)cc2N1 | -15.4% | 
COc1cc(-c2n[nH]c(=S)n2Cc2ccccc2)cc(OC)c1OC | -6.15% | 
Cc1[nH]c2ccccc2c1C(=O)C(C)Sc1nnc(C2CC2)o1 (stereo unspecified) |  | 3.7 µM (active)
CCCc1nc2ccccc2c(C(=O)OCc2nnc(-c3cc(OC)c(OC)c(OC)c3)o2)c1CC |  | 4.65 µM (active)
Cc1ccc(NC(=O)C2CCN(S(=O)(=O)c3ccc4c(c3)NC(=O)CO4)CC2)cc1C | -17.5% | 
O=C(c1ccc(Cl)c(S(=O)(=O)N2CCCCC2)c1)N1CCCCCC1 | 11.7% | 
O=C(COc1ccc(Cl)cc1)NCCS(=O)(=O)N1CCN(c2ccc(F)cc2)CC1 | -29.8% | 
COc1ccc(NC(=O)CCCNC(=O)Cn2cnc3sc4c(c3c2=O)CCCC4)cc1OC | -4.7% | 
CCOC(=O)C1CCCN(S(=O)(=O)c2ccc(-n3cnnn3)c(C)c2)C1 (stereo unspecified) | -3.15% | 
Cc1ccc(-c2csc(NNC(=O)c3ccccc3)n2)cc1 |  | 2.33 µM (active)
COc1ccc(S(=O)(=O)N(CC(=O)N/N=C/c2ccc(C(=O)O)cc2)Cc2ccccc2)cc1OC | -7.28% | 
Cc1ccc(C(=O)C(C)OC(=O)Cc2n[nH]c(=O)c3ccccc23)cc1C (stereo unspecified) | 9.11% | 
O=C(/C=C/c1ccccc1)c1ccccc1O | 28.4% | 
Cc1cccc(C)c1NC(=O)COC(=O)c1ccccc1O | 11.5% | 
CCc1noc(C)c1C(=O)NNC(=O)c1ccc(F)cc1 | -2.99% | 
COCCn1c(SCC(=O)Nc2ccc3c(c2)CCC3)nc2ccccc2c1=O | -17.9% | 
CCCc1c(C(=O)O)cnn1-c1ccc(Cl)cc1 | -4.75% | 
CCOC(=O)c1c(NC(=O)CSc2nnc(C)c(=O)[nH]2)sc2c1CCC2 | 2.76% | 
Cc1cccc(C(C)C)c1NC(=O)COC(=O)C1CC(=O)N(Cc2ccccc2)C1 (stereo unspecified) | 0.575% | 
COc1ccc(CCNC(=O)C(=O)NCc2ccccc2C)cc1OC | -8.37% | 
Cc1c(CCOC(=O)c2cc([N+](=O)[O-])ccc2Cl)sc[n+]1CCCCS(=O)(=O)[O-] | 3.97% | 
